In paper PMC7862700, “An all-to-all approach to the identification of sequence-specific readers for epigenetic DNA modifications on cytosine”:

Legend:
Test in all cases: DAPPL (digital affinity profiling via proximity ligation, sequencing); 10 mM Tris-HCl pH 7.5, 50 mM NaCl, 1 mM DTT, 4% glycerol, room temperature, 30 min; GST-TFs on glutathione beads, 16-mer random dsDNA library, 0.1% formaldehyde crosslink after washing; high values mean tight binding
[1] = target: T1, FLI1 (Homo sapiens, UniProt Q01543 1-452); settings: protein: recombinant; tags: N-terminal GST; dsDNA, one strand shown
T1 sequence: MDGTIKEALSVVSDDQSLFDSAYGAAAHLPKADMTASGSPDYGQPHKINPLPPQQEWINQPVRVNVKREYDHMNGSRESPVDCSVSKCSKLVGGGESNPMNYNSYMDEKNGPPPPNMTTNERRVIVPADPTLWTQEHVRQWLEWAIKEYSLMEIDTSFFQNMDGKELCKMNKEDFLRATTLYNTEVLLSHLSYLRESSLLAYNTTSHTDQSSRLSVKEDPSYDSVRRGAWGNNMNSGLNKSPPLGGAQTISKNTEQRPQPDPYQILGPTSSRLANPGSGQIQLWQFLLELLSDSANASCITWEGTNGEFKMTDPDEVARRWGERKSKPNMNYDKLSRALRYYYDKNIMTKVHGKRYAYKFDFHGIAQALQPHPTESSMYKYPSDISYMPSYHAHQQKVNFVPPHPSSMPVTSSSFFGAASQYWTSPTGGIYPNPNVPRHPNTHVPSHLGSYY
In short: (§1)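 Human transcription factors were made in yeast as GST fusions, captured on glutathione beads and barcoded with DNA. With a tag-only sample included, the pool was incubated with 200 nmole of a random double-stranded 16-mer DNA library in Tris/NaCl/DTT/glycerol buffer at room temperature for 30 min, then crosslinked with 0.1% formaldehyde after washing, ligated by proximity, amplified and sequenced. For binding signal, each hexamer's read frequency for a factor is divided by its frequency for the tag-only sample.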

[2] = target: T2, ELK1 (Homo sapiens, UniProt P19419 1-428); settings: protein: recombinant; tags: N-terminal GST; dsDNA, one strand shown
T2 sequence: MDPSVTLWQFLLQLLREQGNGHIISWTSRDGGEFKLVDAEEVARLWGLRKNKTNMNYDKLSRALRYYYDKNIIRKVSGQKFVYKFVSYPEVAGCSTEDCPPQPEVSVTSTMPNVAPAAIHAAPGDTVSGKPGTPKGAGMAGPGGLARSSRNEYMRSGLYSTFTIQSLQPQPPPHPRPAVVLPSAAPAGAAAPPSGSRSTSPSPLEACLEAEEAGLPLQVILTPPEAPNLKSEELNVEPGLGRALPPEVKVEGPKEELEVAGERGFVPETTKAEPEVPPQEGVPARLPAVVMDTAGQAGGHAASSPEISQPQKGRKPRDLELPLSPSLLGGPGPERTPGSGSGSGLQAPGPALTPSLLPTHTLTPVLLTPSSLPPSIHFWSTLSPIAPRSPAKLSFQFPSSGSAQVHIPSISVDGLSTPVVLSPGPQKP
In short: as §1

[3] = target: T3, GABPA (Homo sapiens, UniProt Q06546 1-454); settings: protein: recombinant; tags: N-terminal GST; dsDNA, one strand shown
T3 sequence: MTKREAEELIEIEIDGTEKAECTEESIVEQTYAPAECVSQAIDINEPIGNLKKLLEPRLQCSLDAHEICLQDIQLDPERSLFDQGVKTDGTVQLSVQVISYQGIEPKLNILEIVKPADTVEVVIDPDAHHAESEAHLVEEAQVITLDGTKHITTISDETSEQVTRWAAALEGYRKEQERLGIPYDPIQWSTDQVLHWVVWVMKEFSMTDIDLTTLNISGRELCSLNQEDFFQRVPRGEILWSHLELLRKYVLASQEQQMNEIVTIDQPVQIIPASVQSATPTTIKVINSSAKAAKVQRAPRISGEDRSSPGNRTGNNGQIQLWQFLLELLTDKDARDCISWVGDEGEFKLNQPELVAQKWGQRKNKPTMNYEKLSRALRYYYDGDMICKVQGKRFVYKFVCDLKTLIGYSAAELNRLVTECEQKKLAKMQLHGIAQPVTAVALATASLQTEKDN
In short: as §1

[4] = target: T4, ERG (Homo sapiens, UniProt P11308 1-479); settings: protein: recombinant; tags: N-terminal GST; dsDNA, one strand shown
T4 sequence: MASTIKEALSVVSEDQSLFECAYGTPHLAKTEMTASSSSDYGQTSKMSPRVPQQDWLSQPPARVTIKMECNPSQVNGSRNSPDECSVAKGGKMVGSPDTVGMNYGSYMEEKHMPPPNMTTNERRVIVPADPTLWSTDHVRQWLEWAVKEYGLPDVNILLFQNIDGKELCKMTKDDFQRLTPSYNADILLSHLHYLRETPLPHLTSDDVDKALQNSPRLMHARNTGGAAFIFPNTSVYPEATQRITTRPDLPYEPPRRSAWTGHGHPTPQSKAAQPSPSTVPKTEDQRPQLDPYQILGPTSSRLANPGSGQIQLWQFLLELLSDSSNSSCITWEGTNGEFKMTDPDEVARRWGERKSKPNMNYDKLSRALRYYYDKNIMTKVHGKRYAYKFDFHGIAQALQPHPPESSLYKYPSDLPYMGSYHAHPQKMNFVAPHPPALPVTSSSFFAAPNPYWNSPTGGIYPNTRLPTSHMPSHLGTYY
In short: as §1

[5] = target: ELF1 (Homo sapiens, UniProt P32519 1-619); settings: protein: recombinant; tags: N-terminal GST; dsDNA, one strand shown
In short: as §1

[6] = target: T5, EHF (Homo sapiens, UniProt Q9NZC4 1-300); settings: protein: recombinant; tags: N-terminal GST; dsDNA, one strand shown
T5 sequence: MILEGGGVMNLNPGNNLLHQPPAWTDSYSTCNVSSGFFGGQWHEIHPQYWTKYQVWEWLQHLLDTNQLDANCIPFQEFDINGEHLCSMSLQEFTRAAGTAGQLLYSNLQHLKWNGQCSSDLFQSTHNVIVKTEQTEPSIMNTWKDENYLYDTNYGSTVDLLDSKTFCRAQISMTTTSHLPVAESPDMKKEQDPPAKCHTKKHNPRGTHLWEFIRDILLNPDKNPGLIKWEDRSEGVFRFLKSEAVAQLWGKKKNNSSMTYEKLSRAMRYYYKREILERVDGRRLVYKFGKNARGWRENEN
In short: as §1

[7] = target: SPI1 (Homo sapiens, UniProt P17947 1-270); settings: protein: recombinant; tags: N-terminal GST; dsDNA, one strand shown
In short: as §1

[8] = target: SPIB (Homo sapiens, UniProt Q01892 1-262); settings: protein: recombinant; tags: N-terminal GST; dsDNA, one strand shown
In short: as §1

[9] = target: T6, ELK3 (Homo sapiens, UniProt P41970 1-407); settings: protein: recombinant; tags: N-terminal GST; dsDNA, one strand shown
T6 sequence: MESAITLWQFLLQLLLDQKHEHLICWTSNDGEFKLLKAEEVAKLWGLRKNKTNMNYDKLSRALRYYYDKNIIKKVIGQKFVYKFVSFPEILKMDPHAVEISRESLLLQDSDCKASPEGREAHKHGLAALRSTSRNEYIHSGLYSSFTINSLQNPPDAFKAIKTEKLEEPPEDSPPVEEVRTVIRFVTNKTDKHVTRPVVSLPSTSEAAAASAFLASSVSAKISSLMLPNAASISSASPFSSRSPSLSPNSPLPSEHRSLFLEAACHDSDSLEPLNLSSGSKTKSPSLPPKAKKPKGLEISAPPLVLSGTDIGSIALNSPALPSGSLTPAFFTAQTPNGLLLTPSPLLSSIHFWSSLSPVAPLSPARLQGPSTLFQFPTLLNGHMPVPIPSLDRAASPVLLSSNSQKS
In short: as §1

[10] = target: T7, FEV (Homo sapiens, UniProt Q99581 1-238); settings: protein: recombinant; tags: N-terminal GST; dsDNA, one strand shown
T7 sequence: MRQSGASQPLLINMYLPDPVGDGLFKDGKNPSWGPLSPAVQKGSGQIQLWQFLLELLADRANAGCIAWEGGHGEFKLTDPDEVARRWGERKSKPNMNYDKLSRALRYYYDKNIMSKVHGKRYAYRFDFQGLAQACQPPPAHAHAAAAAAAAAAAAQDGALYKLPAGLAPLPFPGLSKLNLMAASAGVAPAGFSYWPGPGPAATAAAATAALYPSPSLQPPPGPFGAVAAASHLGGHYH
In short: as §1

[11] = target: ETV5 (Homo sapiens, UniProt P41161 1-510); settings: protein: recombinant; tags: N-terminal GST; dsDNA, one strand shown
In short: as §1

[12] = target: HSF1 (Homo sapiens, UniProt Q00613 1-529); settings: protein: recombinant; tags: N-terminal GST; chain copies: 3; dsDNA, one strand shown
In short: as §1

[13] = target: T8, SPIC (Homo sapiens, UniProt Q8N5J4 1-248); settings: protein: recombinant; tags: N-terminal GST; dsDNA, one strand shown
T8 sequence: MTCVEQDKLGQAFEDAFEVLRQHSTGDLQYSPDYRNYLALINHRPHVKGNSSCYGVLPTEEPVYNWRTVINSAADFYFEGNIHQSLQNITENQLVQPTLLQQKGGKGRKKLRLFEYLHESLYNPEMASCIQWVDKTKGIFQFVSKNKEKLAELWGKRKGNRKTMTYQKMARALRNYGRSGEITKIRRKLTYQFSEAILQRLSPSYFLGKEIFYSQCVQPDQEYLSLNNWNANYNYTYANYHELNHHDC
In short: as §1

[14] = target: ELF4 (Homo sapiens, UniProt Q99607 1-663); settings: protein: recombinant; tags: N-terminal GST; dsDNA, one strand shown
In short: as §1

[15] = target: T9, ELK4 (Homo sapiens, UniProt P28324-2 1-405); settings: protein: recombinant; tags: N-terminal GST; dsDNA, one strand shown
T9 sequence: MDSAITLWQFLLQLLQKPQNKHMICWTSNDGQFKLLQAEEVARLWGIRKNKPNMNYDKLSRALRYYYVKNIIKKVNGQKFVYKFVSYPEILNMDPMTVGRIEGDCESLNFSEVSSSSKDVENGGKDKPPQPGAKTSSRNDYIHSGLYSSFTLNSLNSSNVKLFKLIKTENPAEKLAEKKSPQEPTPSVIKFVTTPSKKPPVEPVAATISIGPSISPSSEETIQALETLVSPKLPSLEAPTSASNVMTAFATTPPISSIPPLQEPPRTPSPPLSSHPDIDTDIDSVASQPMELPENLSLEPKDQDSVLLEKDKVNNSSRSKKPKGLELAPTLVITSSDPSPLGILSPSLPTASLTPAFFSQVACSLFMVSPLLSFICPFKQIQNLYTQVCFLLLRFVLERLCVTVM
In short: as §1

[16] = target: T10, ELF3 (Homo sapiens, UniProt P78545 1-371); settings: protein: recombinant; tags: N-terminal GST; dsDNA, one strand shown
T10 sequence: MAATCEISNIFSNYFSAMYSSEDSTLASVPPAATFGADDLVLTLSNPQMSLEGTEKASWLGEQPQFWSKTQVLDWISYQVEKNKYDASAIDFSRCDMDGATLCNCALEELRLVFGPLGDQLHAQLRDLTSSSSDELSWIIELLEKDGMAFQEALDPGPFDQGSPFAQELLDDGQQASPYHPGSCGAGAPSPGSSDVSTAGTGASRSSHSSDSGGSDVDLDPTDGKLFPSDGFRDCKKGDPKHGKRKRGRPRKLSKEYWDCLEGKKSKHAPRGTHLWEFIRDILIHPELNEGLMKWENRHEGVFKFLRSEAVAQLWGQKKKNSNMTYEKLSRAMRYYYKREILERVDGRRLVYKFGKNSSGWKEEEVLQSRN
In short: as §1

[17] = target: ETV1 (Homo sapiens, UniProt P50549 1-477); settings: protein: recombinant; tags: N-terminal GST; dsDNA, one strand shown
In short: as §1

Chain of ELF4 (Q99607 whole entry): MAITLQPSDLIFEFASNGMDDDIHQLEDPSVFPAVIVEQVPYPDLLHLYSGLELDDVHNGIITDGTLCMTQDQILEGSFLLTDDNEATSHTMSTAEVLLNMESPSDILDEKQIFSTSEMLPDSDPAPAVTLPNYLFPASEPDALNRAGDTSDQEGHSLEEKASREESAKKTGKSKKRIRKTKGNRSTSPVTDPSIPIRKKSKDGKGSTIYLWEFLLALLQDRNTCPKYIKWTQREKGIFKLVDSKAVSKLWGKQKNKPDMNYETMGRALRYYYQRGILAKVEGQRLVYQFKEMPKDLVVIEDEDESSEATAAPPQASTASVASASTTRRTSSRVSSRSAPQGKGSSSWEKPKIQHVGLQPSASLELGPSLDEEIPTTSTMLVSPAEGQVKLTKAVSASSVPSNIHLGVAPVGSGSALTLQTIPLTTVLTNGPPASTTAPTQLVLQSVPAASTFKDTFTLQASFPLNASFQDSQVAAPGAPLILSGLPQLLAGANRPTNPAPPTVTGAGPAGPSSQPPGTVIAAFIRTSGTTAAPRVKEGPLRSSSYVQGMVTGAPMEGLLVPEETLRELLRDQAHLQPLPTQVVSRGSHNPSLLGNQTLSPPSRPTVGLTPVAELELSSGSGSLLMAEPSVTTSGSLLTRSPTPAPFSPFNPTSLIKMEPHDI
Chain of ETV1 (P50549 whole entry): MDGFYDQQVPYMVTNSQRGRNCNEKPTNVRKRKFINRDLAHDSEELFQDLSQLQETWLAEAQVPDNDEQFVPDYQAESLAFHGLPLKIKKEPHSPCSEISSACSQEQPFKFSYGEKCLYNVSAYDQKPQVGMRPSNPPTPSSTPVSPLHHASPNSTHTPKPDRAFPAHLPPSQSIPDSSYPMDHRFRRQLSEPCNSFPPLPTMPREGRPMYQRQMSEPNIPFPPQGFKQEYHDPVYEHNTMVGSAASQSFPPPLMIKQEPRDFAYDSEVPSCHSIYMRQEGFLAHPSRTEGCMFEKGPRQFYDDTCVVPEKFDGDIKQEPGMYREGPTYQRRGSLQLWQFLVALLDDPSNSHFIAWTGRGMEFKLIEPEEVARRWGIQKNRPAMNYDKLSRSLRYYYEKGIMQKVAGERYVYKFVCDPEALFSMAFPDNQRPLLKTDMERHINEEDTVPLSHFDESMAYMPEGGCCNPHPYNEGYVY
Chain of HSF1 (Q00613 whole entry): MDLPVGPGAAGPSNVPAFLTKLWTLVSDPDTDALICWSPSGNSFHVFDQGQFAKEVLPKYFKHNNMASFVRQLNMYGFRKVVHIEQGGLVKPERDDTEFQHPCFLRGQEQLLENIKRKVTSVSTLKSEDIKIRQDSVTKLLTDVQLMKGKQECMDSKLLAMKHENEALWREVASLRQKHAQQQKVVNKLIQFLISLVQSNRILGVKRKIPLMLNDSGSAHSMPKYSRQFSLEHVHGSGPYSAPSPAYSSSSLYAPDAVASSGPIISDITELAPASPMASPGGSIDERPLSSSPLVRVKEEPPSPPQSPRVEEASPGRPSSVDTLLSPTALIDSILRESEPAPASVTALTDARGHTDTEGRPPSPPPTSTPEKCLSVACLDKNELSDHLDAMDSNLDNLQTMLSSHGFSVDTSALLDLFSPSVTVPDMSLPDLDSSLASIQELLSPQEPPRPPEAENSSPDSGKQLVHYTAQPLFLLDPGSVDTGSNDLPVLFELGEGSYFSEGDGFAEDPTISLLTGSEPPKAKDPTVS
Chain of ELF1 (P32519 whole entry): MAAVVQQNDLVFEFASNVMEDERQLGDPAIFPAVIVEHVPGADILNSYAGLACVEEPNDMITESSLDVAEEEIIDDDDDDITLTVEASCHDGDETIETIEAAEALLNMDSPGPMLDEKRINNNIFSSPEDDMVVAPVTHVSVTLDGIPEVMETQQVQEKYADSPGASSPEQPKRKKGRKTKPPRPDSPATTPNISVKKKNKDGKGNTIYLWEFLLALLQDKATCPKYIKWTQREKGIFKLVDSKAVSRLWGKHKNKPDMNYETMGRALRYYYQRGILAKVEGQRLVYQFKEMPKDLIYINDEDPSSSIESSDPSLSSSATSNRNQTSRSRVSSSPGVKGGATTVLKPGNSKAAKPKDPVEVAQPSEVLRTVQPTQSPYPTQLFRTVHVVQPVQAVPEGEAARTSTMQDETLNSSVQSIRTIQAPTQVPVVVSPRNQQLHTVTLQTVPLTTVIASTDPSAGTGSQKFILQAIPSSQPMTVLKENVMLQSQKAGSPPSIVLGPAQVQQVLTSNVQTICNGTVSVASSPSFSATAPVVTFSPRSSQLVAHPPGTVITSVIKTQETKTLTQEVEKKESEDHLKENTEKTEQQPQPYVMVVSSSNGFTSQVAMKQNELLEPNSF
Chain of SPIB (Q01892 whole entry): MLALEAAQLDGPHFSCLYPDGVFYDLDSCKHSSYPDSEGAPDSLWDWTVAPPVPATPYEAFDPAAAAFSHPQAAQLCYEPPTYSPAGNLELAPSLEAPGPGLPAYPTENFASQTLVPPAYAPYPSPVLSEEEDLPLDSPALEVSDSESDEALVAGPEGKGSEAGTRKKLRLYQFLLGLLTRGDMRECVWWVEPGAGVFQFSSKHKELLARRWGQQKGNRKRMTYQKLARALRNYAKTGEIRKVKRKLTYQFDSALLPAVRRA
Chain of ETV5 (P41161 whole entry): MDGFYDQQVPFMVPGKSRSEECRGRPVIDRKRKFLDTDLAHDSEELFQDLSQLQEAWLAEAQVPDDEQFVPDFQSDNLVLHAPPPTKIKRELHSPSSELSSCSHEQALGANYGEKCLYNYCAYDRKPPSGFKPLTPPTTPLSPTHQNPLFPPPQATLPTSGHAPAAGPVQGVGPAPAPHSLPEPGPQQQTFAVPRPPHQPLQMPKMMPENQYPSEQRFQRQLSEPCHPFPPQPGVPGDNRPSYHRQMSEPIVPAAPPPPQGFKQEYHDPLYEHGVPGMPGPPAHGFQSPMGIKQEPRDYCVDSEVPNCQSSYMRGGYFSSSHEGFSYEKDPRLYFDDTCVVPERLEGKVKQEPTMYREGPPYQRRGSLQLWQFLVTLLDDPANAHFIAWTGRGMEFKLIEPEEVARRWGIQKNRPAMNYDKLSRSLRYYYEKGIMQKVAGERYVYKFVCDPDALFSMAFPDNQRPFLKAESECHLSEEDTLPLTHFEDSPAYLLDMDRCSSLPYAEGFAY

CCTCGT
binding signal [1]: 1.16 fold enrichment (6-mer frequency, TF over GST control)
binding signal [2]: 1.1 fold enrichment (6-mer frequency, TF over GST control)
binding signal [3]: 1.39 fold enrichment (6-mer frequency, TF over GST control)
binding signal [4]: 1.24 fold enrichment (6-mer frequency, TF over GST control)
binding signal [5]: 1.3 fold enrichment (6-mer frequency, TF over GST control)
binding signal [6]: 1.18 fold enrichment (6-mer frequency, TF over GST control)
binding signal [7]: 1.31 fold enrichment (6-mer frequency, TF over GST control)
binding signal [8]: 1.13 fold enrichment (6-mer frequency, TF over GST control)
binding signal [9]: 1.37 fold enrichment (6-mer frequency, TF over GST control)
binding signal [10]: 1.18 fold enrichment (6-mer frequency, TF over GST control)
binding signal [11]: 1.19 fold enrichment (6-mer frequency, TF over GST control)
binding signal [12]: 1.08 fold enrichment (6-mer frequency, TF over GST control)
binding signal [13]: 1.25 fold enrichment (6-mer frequency, TF over GST control)
binding signal [14]: 1.25 fold enrichment (6-mer frequency, TF over GST control)
binding signal [15]: 1.29 fold enrichment (6-mer frequency, TF over GST control)
binding signal [16]: 1.24 fold enrichment (6-mer frequency, TF over GST control)
binding signal [17]: 1.39 fold enrichment (6-mer frequency, TF over GST control)
